Activity calls are given as the source filed them. A call without a number means that no potency is given here. Calls come from the whole dose curve; as a rule, active = well fitted inhibition curve with a large enough effect; inconclusive = small, poorly fitted or top-dose-only effect; inactive = flat fitted curve, though single readings scatter.
These molecules were tested against DNA polymerase III PolC-type (Bacillus subtilis (strain 168)) (UniProt P13267) (assay: qHTS Validation Assay for the Inhibitors of DNA Replication in Gram-Positive Bacteria (AID 485295;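 note: reconstituted holoenzyme with PolC plus beta clamp SSB and primase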)). Conditions: Gram-positive bacterial DNA replication assay; series mostly up to 57.1 µM.
DNA polymerase III PolC-type (Bacillus subtilis (strain 168)), sequence (P13267 whole entry, looked up): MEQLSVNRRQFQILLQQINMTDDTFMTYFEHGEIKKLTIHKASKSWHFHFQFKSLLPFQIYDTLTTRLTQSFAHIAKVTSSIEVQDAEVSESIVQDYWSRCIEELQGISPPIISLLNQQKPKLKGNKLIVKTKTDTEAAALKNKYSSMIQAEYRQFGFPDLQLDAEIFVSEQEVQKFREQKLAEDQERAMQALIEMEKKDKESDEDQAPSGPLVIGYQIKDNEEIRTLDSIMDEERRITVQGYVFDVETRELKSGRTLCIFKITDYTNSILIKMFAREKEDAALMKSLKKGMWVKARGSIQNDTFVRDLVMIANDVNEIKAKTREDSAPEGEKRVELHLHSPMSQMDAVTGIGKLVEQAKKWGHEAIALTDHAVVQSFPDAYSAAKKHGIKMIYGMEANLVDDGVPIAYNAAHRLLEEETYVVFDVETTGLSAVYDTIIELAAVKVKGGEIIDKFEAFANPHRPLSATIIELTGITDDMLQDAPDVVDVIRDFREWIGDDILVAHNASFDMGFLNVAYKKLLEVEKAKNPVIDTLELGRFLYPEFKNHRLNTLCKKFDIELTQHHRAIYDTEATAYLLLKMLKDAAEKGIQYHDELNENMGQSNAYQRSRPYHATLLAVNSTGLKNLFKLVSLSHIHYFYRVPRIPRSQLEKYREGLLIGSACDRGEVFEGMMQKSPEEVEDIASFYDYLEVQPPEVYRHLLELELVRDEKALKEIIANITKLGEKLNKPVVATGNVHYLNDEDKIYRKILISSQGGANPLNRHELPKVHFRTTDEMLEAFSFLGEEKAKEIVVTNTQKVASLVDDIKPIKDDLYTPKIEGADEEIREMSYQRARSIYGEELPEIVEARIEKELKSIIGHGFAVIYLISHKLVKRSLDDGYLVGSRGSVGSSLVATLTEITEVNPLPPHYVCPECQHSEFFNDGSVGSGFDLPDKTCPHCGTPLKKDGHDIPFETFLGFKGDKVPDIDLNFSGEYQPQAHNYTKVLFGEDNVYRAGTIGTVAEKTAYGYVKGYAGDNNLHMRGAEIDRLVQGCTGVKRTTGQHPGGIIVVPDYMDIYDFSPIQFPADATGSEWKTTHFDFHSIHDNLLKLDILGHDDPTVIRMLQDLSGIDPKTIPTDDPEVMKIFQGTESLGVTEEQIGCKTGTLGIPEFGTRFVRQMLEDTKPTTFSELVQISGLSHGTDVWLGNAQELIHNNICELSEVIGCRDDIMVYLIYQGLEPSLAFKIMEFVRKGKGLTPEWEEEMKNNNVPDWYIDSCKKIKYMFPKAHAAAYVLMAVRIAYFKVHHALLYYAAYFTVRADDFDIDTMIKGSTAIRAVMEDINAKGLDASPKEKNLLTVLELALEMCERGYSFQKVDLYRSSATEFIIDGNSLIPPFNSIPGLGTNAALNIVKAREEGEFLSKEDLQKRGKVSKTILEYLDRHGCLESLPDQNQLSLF
Experimental: B Subtilis DNA polymerase III holoenzyme complex was assayed for DNA production by fluorescent detection of the double-stranded DNA product with PicoGreen dye. The holoenzyme complex was reconstituted from the following purified protein components: DNA Polymerase III, beta subunit processivity factor, SSB single-stranded DNA binding protein, and Primase. Single-stranded, circular M13Gori was used as a substrate with dNTPs and NTPs also supplied to the substrate reagent. Compounds from the NCGC collection were incubated with the holoenzyme mixture for […] at room temperature to allow binding to occur, and then the reaction was started by the addition of substrate. After 30 min incubation at room temperature, PicoGreen solution containing EDTA was added to stop the reaction and to visualize the double-stranded DNA produced. Reaction progress was measured in a ViewLux CCD imager in fluorescence intensity mode by using 480 nm excitation and 540 nm emission filter set.
1. Thaw screening compounds.
2. Label assay plates. Prepare pipette tips, reagent reservoirs, buffers and controls.
1. Thaw Enzymes, DNA template, Nucleotides and PicoGreen dye concentrate. Thawed enzymes are stable on ice for ~1
week. Other thawed components are stable indefinitely.
2. Prepare sufficient quantities of Enzyme, Substrate and PicoGreen Quench mixes (according to Table II). For the number of
compound plates being screened.
3. Ensure that the tip wash station reservoirs have clean water and turn on recirculating chiller so that the chilled deck position
1. Load 2 uL of EDTA controls (250 mM, Background, 100 % inhibition) and 2 uL of DMSO controls (Negative control, 0%
inhibition) in the screening plates (flat-bottomed black 384-well polypropylene, Greiner Bio-one).
2. Place Enzyme mix reservoir on the chiller position of the liquid handler deck. Make sure that chiller will maintain
temperature of Enzyme mix at 4degC. Substrate mix and PicoGreen Quench can be stored at room temp.
3. Program liquid handling robotics to dispense 18 uL of Enzyme mix into assay plates. Wash tips.
4. Aspirate and dispense 2 uL of compound from compound plates, mix and Incubate at room temperature for 10 minutes.
5. Aspirate 5 ul of Substrate mix, dispense into assay plates and mix by pipetting. Wash tips.
6. Incubate at room temperature (21 +/- 1 deg C) for 20 minutes.
7. Quench reactions by addition of 25 uL PicoGreen Quench mix and mix by pipetting (using HTS robotics or bulk reagent
dispenser such as a Multidrop or uFill). Keep plates in the dark or stacked until ready to read fluorescence.
8. Read fluorescence intensity of plates on plate reader using "Fluorescein (Ex 485 nm/ Em 535 nm, 0.1s)" setting.

SMILES	Potency
OC[C@H]1O[C@@H](n2cnc3cncnc32)[C@H](O)[C@@H]1O	inactive
N=S(=O)(O)Cc1noc2ccccc12	inactive
CCCn1c(=O)c2c(ncn2C)n(CCC)c1=O	inactive
c1ccc2nc(C3=NCCN3)ccc2c1	inactive
CC[C@H](NC(=O)c1c(C)c(-c2ccccc2)nc2ccccc12)c1ccccc1	inactive
N#Cc1cc2nc(O)c(O)nc2cc1[N+](=O)[O-]	inactive
O=C1C2C=CC=CC2=NC(=S)N1CCN1CCC(=C(c2ccc(F)cc2)c2ccc(F)cc2)CC1 (stereo not given)	inactive
Nc1nc2[nH]c(=O)cnc2c(=O)[nH]1	inactive
COc1ccccc1N1CCN(CCN(C(=O)c2ccc(F)cc2)c2ccccn2)CC1	inactive
CCCCCC[C@@H]([C@@H](C)O)n1cnc2c(N)ncnc21	inactive
CSC(N)=NCCC[C@H](N)C(=O)O	inactive
c1ccc(C(NCc2cccnc2)(c2ccccc2)c2ccccc2)cc1	inactive
CCCC(=O)NCCc1c2n(c3ccc(OC)cc13)CCCc1ccccc1-2	inactive
CC(C)C[C@H](NC(=O)C1OC1C(=O)O)C(=O)NCCCCN=C(N)N (stereo not given in full)	inactive
O=c1[nH]ccc2c(O)cccc12	inactive
CCCc1c(-c2ccc(O)cc2)nn(-c2ccc(O)cc2)c1-c1ccc(O)cc1	inactive
Nc1ccc(CCNc2ncnc3c2ncn3C2OC(CO)C(O)C2O)cc1 (stereo not given)	inactive
N[C@H](C(=O)O)[C@H](O)C(=O)O	inactive
O=C1OC(=O)C2C3CCC(O3)C12 (stereo not given)	inactive
NC1C=CC=C(C(=O)O)C1 (stereo not given)	inactive

SMILES	Potency
CCCCC[C@H](CC(=O)NO)C(=O)N[C@H](C(=O)N1CCC[C@H]1CO)C(C)C	inactive
CN1CCC2(CCN3CCc4c(oc5ccccc45)C3C2)N(C)C1=O (stereo not given)	inactive
C=C1C[C@@]23CC[C@H]4[C@@](C)(CCC[C@@]4(C)C(=O)O)[C@@H]2CC[C@]1(O)C3	inactive
CC(C)(C)c1cc(/C=C(\C#N)C(N)=S)cc(C(C)(C)C)c1O	inactive
C[C@H]1CC2C3CCC4=CC(=O)C=C[C@]4(C)[C@@]3(Cl)[C@@H](O)C[C@]2(C)[C@@]1(O)C(=O)CO (stereo not given in full)	inactive
NC(N)=N[C@@H](CCC(=O)O)C(=O)O	inactive
CC1CNCCN1S(=O)(=O)c1cccc2cnccc12 (stereo not given)	inactive
O=c1ccn([C@@H]2O[C@H](COP(=O)(O)OP(=O)(O)O)[C@@H](O)[C@H]2O)c(=O)[nH]1	inactive
Nc1ccc(N2C(=O)c3ccccc3C2=O)c(Cl)c1	inactive
NC1(C(=O)O)CCc2cc(C(=O)O)ccc21 (stereo not given)	inactive
O=C(O)c1cc(=O)cc(C(=O)O)[nH]1	inactive
CC[n+]1c(/C=C/C=C2/N(C)c3ccccc3C2(C)C)sc2ccccc21	inactive
CC1=C(/C=C/C(C)=C/C=C/C(C)=C\C(=O)O)C(C)(C)CCC1	inactive
C#CCn1c(=O)c2c(ncn2C)n(C)c1=O	inactive
C=CCn1c(=O)c2c(nc(-c3ccc(S(=O)(=O)O)cc3)n2C)n(C)c1=O	inactive
O=C(O)Cc1ccc(O)c(O)c1	inactive
O=c1onc2cnc3ccccc3n12	inactive
Cc1ccccc1/C=C/C1=NCCN1	inactive
c1ccc2c(c1)CC(N1CCN(c3cccc4c3OCCO4)CC1)C2	inactive
Cc1ccc([N+](=O)[O-])cc1S(=O)(=O)N(C)C	inactive
